# In PubChem BioAssay AID1347140 (National Center for Advancing Translational Sciences (NCATS), 2019):
# This is one part of the list. Records with an inconclusive call do not appear. Activity calls are given as the source filed them. Calls come from the whole dose curve; as a rule, active = well fitted inhibition curve with a large enough effect; inconclusive = small, poorly fitted or top-dose-only effect; inactive = no such curve, though single readings can be large or run the other way.
# Experiment: qHTS of pediatric cancer cell lines to identify multiple opportunities for drug repurposing: Orthogonal 3D viability screen for MG 63 (6-TG R) cells
# Conditions: MG-63 (6-TG R) 3D spheroid viability, PI/Hoechst imaging, 72 h; series mostly up to 30.7 µM
# Source text: Drug repurposing or repositioning has been offered as a strategy for drug development in oncology programs. This approach has special potential for childhood cancers and other rare or orphan diseases, where the expected return on new drug development has been a disincentive to pharmaceuticals. […] In this project we exploit the poly-pharmacology of drugs to discover new indications via phenotypic screening of a panel of 19 well-characterized cell lines derived from solid tumors seen in children and adolescents. The goal is to identify approved drugs with previously unrecognized anticancer properties that has the potential to reveal new mechanisms and biological processes involved in carcinogenesis or drug resistance. We employed a titration-based paradigm (quantitative high-throughput screening or qHTS), where all compounds were tested at multiple concentrations for their effect on cell viability. Concentration-response curves (CRCs) were derived directly from the primary screen, and both potency and efficacy values were used to identify compounds with robust bioactivity profiles. […] These two assays will be used to validate active compounds and assess the correlation of compound's potency in 2D vs 3D cultures on selected cell lines. Assay Submitter: Nathalia J. Martinez, National Center for Advancing Translational Sciences, National Institutes of Health, Rockville, MD, USA; email: natalia.martinez@nih.gov Shen, M et al. Quantitative high-throughput phenotypic screening of pediatric cancer cell lines identifies multiple opportunities for drug repurposing. Oncotarget 2017 Dec 19;9(4):4758-4772. PMID 29435139.
# The cells were obtained from University of North Carolina (UNC), Pediatric Preclinical Testing Program (PPT), and Coriell Institute (CI). qHTS viability in 3D culture: Cells were assayed in phenol red-free growth media at a density of 1,000 cells/well, with the exception of Daoy, and SH-N-SH which were assayed at 1,500 cells/ well. Thirty muL of cells were dispensed into 384-well, ULA, round bottom plates (Corning) using a Multidrop dispenser. […] Spheroid viability was first determined by high-content imaging using Hoechst 33342 and Propidium Iodide (PI, ThermoFisher Scientific), followed by addition of CellTiter-Glo 3D (Promega). […] Plates were incubated for 30 min at RT on a VWR microplate shaker (300 rpm) and analyzed for luminescence intensity using a ViewLux High-throughput CCD imager equipped with clear filters. […] The data were exported to Excel, and the average fluorescent intensities were used to calculate the ratio of PI over Hoechst, which was used to quantify viability. […]
row,Structure (SMILES),Potency
1,CC[C@]1(O)C[C@@H]2CN(CCc3c([nH]c4ccccc34)[C@@](C(=O)OC)(c3cc4c(cc3OC)N(C)[C@H]3[C@@](O)(C(=O)OC)[C@H](OC(C)=O)[C@]5(CC)C=CCN6CC[C@]43[C@@H]65)C2)C1,inactive
2,COc1c(C)c2c(c(O)c1C/C=C(\C)CCC(=O)O)C(=O)OC2,0.909 µM (active)
3,CC[C@H]1CN2CCc3cc(OC)c(OC)cc3[C@@H]2C[C@@H]1C[C@H]1NCCc2cc(OC)c(OC)cc21,0.81 µM (active)
4,CC(NCc1ccc2c(c1)nc(NC(=O)c1ccc(-c3cn[nH]c3)s1)n2CC(C)(C)O)C(C)(C)C (centres undefined),0.722 µM (active)
